Drawing on PubChem BioAssay, this text covers composite z-score and z-score for 14 molecules.

The nature of assay [1]: binders of probe aFSTL3 on microarray, primary screen, stem cell growth factor project, biochemical, small-molecule microarray, fluorescence 635/667 (AID 1064).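 Note: measures binding of the biotinylated anti-FSTL3 antibody to printed compounds.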 As to conditions: higher = more signal.
Assay [2] in a line: binders from COS7 lysate, DM2A8 probe, primary screen, torsin A project, cell lysate, small-molecule microarray, fluorescence 635/667 (AID 1065). The note with it: higher = more signal, COS7 lysate expressing mutant human TOR1A.
The nature of assay [3]: binders of probe aFGF2 on microarray, primary screen, stem cell growth factor project, biochemical, small-molecule microarray, fluorescence 635/667 (AID 1067).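 Note: measures binding of biotinylated aFGF2 protein to printed compounds on slides; z-score merges feature fluorescence and signal-to-noise across triplicate slides.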 As to conditions: higher = more signal.
Assay [4] can be described thus: binders of probe aFGF10 on microarray, primary screen, stem cell growth factor project, biochemical, small-molecule microarray, fluorescence 635/667 (AID 1071).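 Note: score merges 667 nm spot intensity and signal to noise from triplicate slides.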 As to conditions: higher = more signal.
Assay [5] concerns the target Neurogenic locus notch homolog protein 2 (Homo sapiens) (UniProt Q04721). As to the kind of experiment: Notch2 binders on small-molecule microarrays, primary screen, biochemical, small-molecule microarray, 635 nm fluorescence, stem cell growth factors (AID 1073). The note with it: Notch2 binding, higher = more signal.
Assay [6] deals with Pro-neuregulin-1, membrane-bound isoform (Homo sapiens) (UniProt Q02297). In words: NRG1 binders on small-molecule microarrays, primary screen, psychiatric disease protein project, biochemical, small-molecule microarray, fluorescence 635/667 (AID 1075).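 Note: score combines 667 nm spot fluorescence with signal to noise.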 As to conditions: NRG1 binding, 635 nm fluorescence, higher = more signal.
In assay [7] the test system is Neuregulin-1 EGF-like domain. As to the kind of experiment: binders of neuregulin-1 EGF-like domain, primary screen, biochemical, small-molecule microarray, 635 nm fluorescence (AID 1081).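 Note: binding of the protein to compounds printed on small-molecule microarray slides.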 The note with it: small-molecule microarray binding, higher = more signal.
The nature of assay [8]: FRG1 promoter luciferase signal modulators, primary screen, FRG1 inhibition for FSHD, cell-based, C2C12 myotubes, firefly/Renilla luciferase, luminescence (AID 1084). The note with it: higher = more signal, called active from +8 up or from −8 down.
Assay [9] in a line: binders of probe aFST on microarray, primary screen, stem cell growth factor project, biochemical, small-molecule microarray, fluorescence 635/667 (AID 1086).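 Note: score merges 667 nm fluorescence with signal-to-noise of each printed compound spot.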 The note with it: higher = more signal.
Assay [10] in a line: binders of probe aHhip on microarray, primary screen, stem cell growth factor project, biochemical, small-molecule microarray, fluorescence 635/667 (AID 1087).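 Note: score merges spot fluorescence at 667nm with spot signal to noise ratio.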 As to conditions: higher = more signal.

Activity calls are given as the source filed them.

Sequence of Neurogenic locus notch homolog protein 2 (Homo sapiens) (Q04721 whole entry, looked up, canonical isoform): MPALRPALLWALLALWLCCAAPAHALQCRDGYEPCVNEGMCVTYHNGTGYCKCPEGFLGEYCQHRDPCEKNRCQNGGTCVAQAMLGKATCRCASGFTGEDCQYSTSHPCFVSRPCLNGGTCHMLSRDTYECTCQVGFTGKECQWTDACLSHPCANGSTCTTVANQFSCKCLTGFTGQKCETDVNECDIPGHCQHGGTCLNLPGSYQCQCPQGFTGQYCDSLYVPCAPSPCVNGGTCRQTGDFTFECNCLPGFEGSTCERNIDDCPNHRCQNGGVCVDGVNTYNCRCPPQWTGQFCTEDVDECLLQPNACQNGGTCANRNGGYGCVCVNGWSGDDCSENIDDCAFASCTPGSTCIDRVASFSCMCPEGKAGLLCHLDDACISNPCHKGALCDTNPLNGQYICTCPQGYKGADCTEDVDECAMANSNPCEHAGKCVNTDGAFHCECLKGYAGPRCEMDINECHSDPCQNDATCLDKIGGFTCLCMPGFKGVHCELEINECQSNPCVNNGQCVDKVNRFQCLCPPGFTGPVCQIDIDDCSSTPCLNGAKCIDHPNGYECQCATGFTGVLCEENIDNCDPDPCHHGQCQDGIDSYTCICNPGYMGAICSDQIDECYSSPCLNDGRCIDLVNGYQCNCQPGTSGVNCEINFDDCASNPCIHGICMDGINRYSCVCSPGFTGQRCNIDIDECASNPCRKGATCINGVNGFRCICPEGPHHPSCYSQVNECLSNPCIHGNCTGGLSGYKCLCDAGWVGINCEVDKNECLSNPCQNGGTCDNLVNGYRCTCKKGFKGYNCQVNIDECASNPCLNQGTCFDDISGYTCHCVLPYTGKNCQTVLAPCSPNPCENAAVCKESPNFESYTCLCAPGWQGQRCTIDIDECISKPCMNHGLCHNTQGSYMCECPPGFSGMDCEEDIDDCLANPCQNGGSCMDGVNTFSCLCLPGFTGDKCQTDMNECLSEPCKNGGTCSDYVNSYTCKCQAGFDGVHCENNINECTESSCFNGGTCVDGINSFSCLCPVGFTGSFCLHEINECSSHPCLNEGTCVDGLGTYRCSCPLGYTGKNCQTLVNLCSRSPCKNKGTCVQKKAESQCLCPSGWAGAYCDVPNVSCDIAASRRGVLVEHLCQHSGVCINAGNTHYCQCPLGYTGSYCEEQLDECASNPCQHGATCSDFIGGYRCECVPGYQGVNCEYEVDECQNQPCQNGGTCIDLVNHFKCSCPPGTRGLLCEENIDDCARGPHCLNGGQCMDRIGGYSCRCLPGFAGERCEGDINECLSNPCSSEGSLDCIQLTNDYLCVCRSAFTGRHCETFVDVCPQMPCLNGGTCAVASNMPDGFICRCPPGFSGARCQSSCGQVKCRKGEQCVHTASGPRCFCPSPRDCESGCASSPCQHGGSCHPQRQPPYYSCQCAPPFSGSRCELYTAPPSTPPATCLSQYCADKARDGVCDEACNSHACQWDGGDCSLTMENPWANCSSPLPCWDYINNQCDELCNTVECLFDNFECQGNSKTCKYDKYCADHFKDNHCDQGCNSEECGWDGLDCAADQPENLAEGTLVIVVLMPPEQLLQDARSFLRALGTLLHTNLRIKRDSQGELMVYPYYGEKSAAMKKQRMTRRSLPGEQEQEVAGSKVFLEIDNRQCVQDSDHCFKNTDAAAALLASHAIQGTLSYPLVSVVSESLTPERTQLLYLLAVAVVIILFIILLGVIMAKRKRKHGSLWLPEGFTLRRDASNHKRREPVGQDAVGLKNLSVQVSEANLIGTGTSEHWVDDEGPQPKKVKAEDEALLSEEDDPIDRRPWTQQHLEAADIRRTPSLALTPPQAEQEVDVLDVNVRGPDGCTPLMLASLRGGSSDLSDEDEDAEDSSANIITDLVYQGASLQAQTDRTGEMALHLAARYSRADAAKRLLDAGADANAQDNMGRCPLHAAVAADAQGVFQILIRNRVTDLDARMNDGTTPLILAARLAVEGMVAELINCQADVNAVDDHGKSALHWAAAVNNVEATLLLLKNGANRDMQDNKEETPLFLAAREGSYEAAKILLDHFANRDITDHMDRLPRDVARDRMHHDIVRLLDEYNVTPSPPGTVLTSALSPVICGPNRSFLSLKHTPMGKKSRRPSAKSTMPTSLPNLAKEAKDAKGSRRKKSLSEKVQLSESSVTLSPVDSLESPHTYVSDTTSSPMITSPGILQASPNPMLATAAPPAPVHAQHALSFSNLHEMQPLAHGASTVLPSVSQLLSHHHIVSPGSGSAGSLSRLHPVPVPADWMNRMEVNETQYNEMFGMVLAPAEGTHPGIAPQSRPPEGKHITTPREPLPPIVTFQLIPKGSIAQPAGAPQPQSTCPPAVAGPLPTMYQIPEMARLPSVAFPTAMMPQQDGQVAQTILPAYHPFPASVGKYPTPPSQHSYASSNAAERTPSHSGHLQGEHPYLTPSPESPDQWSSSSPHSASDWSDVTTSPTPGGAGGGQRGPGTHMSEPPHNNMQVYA
Sequence of Pro-neuregulin-1, membrane-bound isoform (Homo sapiens) (Q02297 whole entry, looked up, the tested form may be a part, canonical isoform): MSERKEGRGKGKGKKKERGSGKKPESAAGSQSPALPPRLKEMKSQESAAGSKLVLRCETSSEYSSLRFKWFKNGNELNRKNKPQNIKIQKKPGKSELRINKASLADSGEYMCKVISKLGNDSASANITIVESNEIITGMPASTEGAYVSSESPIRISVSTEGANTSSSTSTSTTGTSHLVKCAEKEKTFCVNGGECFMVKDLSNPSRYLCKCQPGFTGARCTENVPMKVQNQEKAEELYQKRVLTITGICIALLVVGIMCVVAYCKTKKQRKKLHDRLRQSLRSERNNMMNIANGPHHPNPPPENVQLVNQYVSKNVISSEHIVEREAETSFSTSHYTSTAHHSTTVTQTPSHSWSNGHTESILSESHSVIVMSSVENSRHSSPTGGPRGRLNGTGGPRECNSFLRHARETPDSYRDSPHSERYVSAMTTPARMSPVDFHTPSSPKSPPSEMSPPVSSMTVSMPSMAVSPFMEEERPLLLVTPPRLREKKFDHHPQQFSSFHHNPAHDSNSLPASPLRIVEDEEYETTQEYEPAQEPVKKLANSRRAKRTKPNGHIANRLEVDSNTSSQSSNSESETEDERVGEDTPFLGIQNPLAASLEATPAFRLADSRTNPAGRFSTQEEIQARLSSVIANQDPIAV

For the molecule `O=C1NC(=O)C2C1C=CC(C(O)c1ccc(F)cc1)N2Nc1ccccn1` (stereo not given), the composite z-score in [1] is 0.22; in assay [2], 0.472; in assay [3], -0.0634; in assay [4] it was 0.354; in [5] it was 0.999; in [6], 0.906. In addition, the composite z-score in assay [7] was 0.957; in assay [9], 0.0731; in [10] it was -0.284. In addition, the z-score in [8] is 0.632 (inactive).
Consider `CCOC(=O)C[C@H]1[C@H](OC(=O)c2ccc(-c3ccccc3)cc2)[C@@H](NC(=O)CC(C)C)c2cc(OCCCO)ccc2N1C(=O)Cc1ccc(OC)cc1`, for which the composite z-score in [1] is 0.0706; in assay [2], 0.445; in assay [3] it was -0.0131; in assay [4] it was 0.135; in assay [5], 0.119; in assay [6] it was 0.828. For the same molecule, the composite z-score in assay [7] was -0.023; in assay [9] it was 0.367; in [10], 0.77. Moreover, in [8], the z-score is -0.33 (inactive).
Take `CC(C)CNC(=O)[C@@]1(C)c2ccccc2C(=O)N(Cc2cc(F)cc(C(F)(F)F)c2)[C@H]1c1ccc(CO)cc1`: the composite z-score was -0.182 in assay [1]; -0.188 in [2]; -0.0422 in [3]; 0.325 in [4]; -0.102 in [5]; 0.669 in assay [6]. For the same molecule, the composite z-score amounted to 1.11 in assay [7], 0.0289 in assay [9] and 0.0722 in assay [10]. The z-score in assay [8] was -1.48 (inactive).
Regarding `COc1cc2c(cc1O)C(C1CC1)N(Cc1ccc([N+](=O)[O-])o1)CC2` (stereo not given), the composite z-score in [1] was -0.0848; in assay [2] it was -0.242; in [3], -0.0226; in assay [4] it was 0.682; in assay [5], 1.52; in [6] it was 1.49. For the same molecule, the composite z-score in assay [7] is 1.03; in assay [9], 0.609; in assay [10] it was -0.0003. Besides, in assay [8], the z-score was -1.1 (inactive).
Consider `O=C1OCCC=C[C@H]2OC34C=CCN(CCN5CCOCC5)C(=O)[C@H]3N(CCCO)C(=O)[C@@H]4C12` (stereo not given in full), for which the composite z-score is -0.0143 in assay [1]; -2.48 in assay [2]; -0.14 in assay [3]; -0.776 in [4]; -0.956 in assay [5]; 0.399 in assay [6]. Also, the composite z-score in assay [7] is -0.873; in assay [9], -0.272; in [10] it was -0.0994. The z-score in [8] was 0.122 (inactive).
In the case of `CC(C)CNC(=O)[C@@H]1c2ccccc2C(=O)N(Cc2ccccc2Cl)[C@H]1c1ccc(CO)cc1`, the composite z-score in assay [1] was 0.29; in assay [2], 0.0116; in [3], -0.129; in assay [4], -0.833; in assay [5] it was -0.595; in [6], -1.27. Moreover, the composite z-score in [7] was 0.252; in [9] it was -0.295; in assay [10], -0.236. Also, the z-score in assay [8] was -1.38 (inactive).
Consider `CC(=O)NCCCC[C@@H]1NC(=O)[C@H]2C[C@@H](C(=O)NCCCCCC[N+](C)(C)C)[C@@H](c3ccc(O)cc3)N2C1=O`, for which the composite z-score is -0.383 in [1]; 0.808 in assay [2]; -0.144 in assay [3]; -0.351 in [4]; -0.181 in assay [5]; 1.35 in assay [6]. Moreover, the composite z-score in [7] is 1.41; in assay [9], -0.18; in assay [10], -0.199. Also, the z-score in assay [8] is 5.36 (inactive).
For `C=C(COC)C(=O)CC[C@@H](OC(C)=O)c1ccc(OCCO)cc1`, the composite z-score in assay [1] is 0.266; in assay [2] it was 1.48; in assay [3], -0.107; in [4] it was 0.432; in assay [5], 0.297; in assay [6], -0.239. The composite z-score in [7] is 0.835; in assay [9], -0.25; in assay [10], 0.347. In [8], the z-score was -0.556 (inactive).
With `COc1cccc(OC)c1C(=O)O[C@H]1[C@@H]2OC(=O)[C@H](Cc3cccc(Br)c3)C/C=C/C[C@@H](Cc3cccc(Br)c3)C(=O)O[C@H]2[C@@H](OC)O[C@@H]1CO`, the composite z-score was 0.0113 in [1]; 0.94 in assay [2]; -0.0262 in assay [3]; 0.205 in assay [4]; 0.194 in assay [5]; 1.28 in assay [6]. The composite z-score in assay [7] was 0.945; in assay [9], 0.401; in assay [10], 0.101. Moreover, in assay [8], the z-score was -0.199 (inactive).
Turning to `CCOC(=O)C[C@H]1[C@H](OC(=O)c2ccc(-c3ccccc3)cc2)[C@@H](NC(=O)c2ccc3ccccc3c2)c2cc(OCCCO)ccc2N1C(=O)c1ccccc1`, the composite z-score in assay [1] was -0.211; in assay [2], -0.0761; in assay [3] it was -0.0692; in assay [4], 0.557; in [5], 0.736; in assay [6], -0.0077. The results for the composite z-score in [7], in assay [9] and in assay [10] were 0.627, 0.412 and -0.0115, respectively. For the same molecule, the z-score in assay [8] is -0.182 (inactive).
As for `CN(C)CCCC[C@@H]1NC(=O)[C@@H]2C[C@H](C(=O)NCCCCCCNC(=O)CS)[C@H](c3cccc(OCCO)c3)N2C1=O`, the composite z-score was 0.0594 in assay [1]; 0.353 in [2]; -0.0621 in assay [3]; 0.628 in assay [4]; -0.453 in assay [5]; 0.67 in assay [6]. The composite z-score came out at 0.838 in assay [7], 0.123 in assay [9] and 0.0373 in [10]. Also, the z-score in assay [8] was -0.786 (inactive).
As for `C=CCC(OC(C)=O)[C@@H]1[C@@H](N(Cc2ccc(-c3cccc(C(F)(F)F)c3)o2)C(=O)c2cccc3ccccc23)c2cc(OCCCO)ccc2N1C(=O)c1ccc2ccccc2c1` (stereo not given in full), the composite z-score in assay [1] is 0.125; in assay [2] it was -0.132; in assay [3], -0.0909; in assay [4] it was 0.224; in [5], -0.365; in [6], 0.62. The composite z-score was -0.332 in [7], -0.0637 in assay [9] and -0.15 in [10]. For the same molecule, in assay [8], the z-score was 0.141 (inactive).
Take `COCCOC(=O)N1C(=O)[C@@]2(c3cc(C#CC4=CCCCC4)ccc31)[C@H](c1ccc(OCCO)cc1)N1[C@H](c3ccccc3)[C@H](c3ccccc3)OC(=O)[C@H]1[C@@H]2C(=O)N1CCCCCCC1`: the composite z-score in assay [1] was 2.32; in assay [2] it was 0.945; in assay [3] it was 0.303; in [4], 0.474; in assay [5] it was 1.37; in assay [6], 1.07. Moreover, the results for the composite z-score in assay [7], in assay [9] and in assay [10] were 1.13, 2.12 and 1.9, respectively. The z-score in [8] is -1.62 (inactive).
With `CC(c1ccccc1)C(O)C1C=CC2C(=O)N(c3ccccc3)C(=O)C2N1Nc1ccc(C#N)cc1` (stereo not given), the composite z-score in assay [1] is -0.177; in [2], 0.358; in assay [3], 0.255; in [4] it was 0.752; in [5], 1.59; in assay [6] it was 1.91. Moreover, the composite z-score in assay [7] turned out to be 1.34; in assay [9] it was 1.42; in assay [10], 0.0139. The z-score in [8] was -0.948 (inactive).
